High-throughput results (PubChem)
The list is not random: actives were taken first. Their share in the collection is about 2.5%.
Granule exo inh = blocks lytic granule exocytosis; inhibition, % at 10 µM; 360,000 compounds, 0.66% hits; TALL-104 LAMP-1 surface exposure, flow cytometry; cells stimulated with thapsigargin and PMA; AID 651702;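 active = inhibition above about 55%, limit read from the data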
rCAG binder = r(CAG) repeat RNA binding. TO-PRO-1 dye displacement fluorescence. inhibition, % at 3 µM. 370,000 compounds, 1.3% hits;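 active = inhibition above the plate cutoff, the mean of all test compounds on that plate plus 3 SD, cut at about 35% in these data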;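 note: 0% = DMSO alone and 100% = 100 µM mitoxantrone as full dye displacement; higher means more dye released from RNA so lower well fluorescence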
ABCB6 inh 2 = inhibitors of human ABC transporter ABCB6 | Q9NP58 | K562-ABCB6 porphyrin accumulation, flow cytometry, 1 h; active compounds read low | fluorescence ratio to DMSO, % at 10 µM | 360,000 compounds, 0.19% hits;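 active = fluorescence ratio to DMSO below 75%, the collection mean minus 3 SD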;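 note: signal is porphyrin accumulated inside mitochondria; 100% equals median channel fluorescence of DMSO control wells; lower ratio means ABCB6 inhibition with less porphyrin fluorescence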
Target sequence (Q9NP58 whole entry, looked up): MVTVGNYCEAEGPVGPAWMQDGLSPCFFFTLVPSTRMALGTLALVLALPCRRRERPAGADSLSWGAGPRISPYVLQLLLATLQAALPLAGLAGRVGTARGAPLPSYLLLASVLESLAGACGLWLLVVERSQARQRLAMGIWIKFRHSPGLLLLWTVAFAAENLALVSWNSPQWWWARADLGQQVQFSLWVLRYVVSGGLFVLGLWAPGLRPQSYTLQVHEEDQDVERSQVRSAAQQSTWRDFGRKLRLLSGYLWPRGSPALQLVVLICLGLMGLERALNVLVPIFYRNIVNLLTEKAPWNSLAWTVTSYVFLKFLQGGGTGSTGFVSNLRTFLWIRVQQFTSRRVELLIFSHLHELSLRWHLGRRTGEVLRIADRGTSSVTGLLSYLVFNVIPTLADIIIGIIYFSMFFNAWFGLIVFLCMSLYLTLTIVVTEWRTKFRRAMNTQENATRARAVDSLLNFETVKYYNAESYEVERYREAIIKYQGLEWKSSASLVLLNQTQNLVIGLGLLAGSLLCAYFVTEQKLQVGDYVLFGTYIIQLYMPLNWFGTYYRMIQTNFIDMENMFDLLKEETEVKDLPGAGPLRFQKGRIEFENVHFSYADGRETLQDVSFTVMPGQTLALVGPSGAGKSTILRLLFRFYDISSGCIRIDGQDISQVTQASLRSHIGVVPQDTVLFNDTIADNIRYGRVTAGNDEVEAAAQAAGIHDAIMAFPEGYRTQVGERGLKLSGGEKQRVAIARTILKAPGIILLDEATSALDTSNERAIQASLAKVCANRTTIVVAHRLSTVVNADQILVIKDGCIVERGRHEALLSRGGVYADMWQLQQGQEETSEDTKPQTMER
PG9 binder = PG9 antibody binding by small molecule; inhibition, % at 6.7 µM; 360,000 compounds, 0.43% hits; TR-FRET gp120-PG9 antibody binding; in the data active = inhibition above about 8.5%
Granule exo CP1 = blocks lytic granule exocytosis | shares compounds with Granule exo inh | TALL-104 cells, LAMP-1 externalization, flow cytometry; stimulated with PMA plus thapsigargin | inhibition, % at 10 µM | 1,500 compounds, 11% hits | AID 651954; in the data active = inhibition above about 60%;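 note: 0% = stimulated vehicle wells and 100% = unstimulated wells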
Numbers without * were called inactive; nt = no result given.

SMILES	Granule exo inh	rCAG binder	ABCB6 inh 2	PG9 binder	Granule exo CP1
COc1ccc(-n2ccc(=O)c(C(=O)Nc3ccc(S(=O)(=O)Nc4nccs4)cc3)n2)cc1	-12	18	96	-1	nt
CCn1ncc([C@@H]2C[C@H]3CN(Cc4cccc(Cl)c4)C(=O)[C@]34CCCN24)c1C	-1	-11	96	-3	nt
CCn1c2ccc(C)cc2c2nnc(SCCN3CCCCC3)nc21	97*	5	90	0	-3
COc1nccnc1NS(=O)(=O)c1ccc(N=Cc2c(C)[nH]n(-c3ccccc3)c2=O)cc1	3	10	104	-2	nt
O=C(c1ccccc1Cl)c1c(O)c2ccccc2oc1=O	-2	-1	100	1	nt
CCC(CC)Nc1ccc(C(CC(N)=O)NC(=O)Cc2cccc3ccccc23)cc1[N+](=O)[O-] (configuration not stated)	-5	5	99	0	nt
CCN(Cc1ccccc1)S(=O)(=O)c1ccc(C(=O)N(CCCN(C)C)c2nc3cc4c(cc3s2)OCO4)cc1	66*	2	105	0	55
CCOC(=O)[C@]12CCCC3=C1N(CCC3)C(=O)[C@@H](CC(=O)N1CCN(C(=O)C3CC3)CC1)C2	nt	-2	nt	nt	nt
Cc1cccc(Cn2nc(C(C)(C)C)cc2C(=O)Nc2ccc(F)cc2)c1	56*	-2	93	1	0
Cc1cc(Nc2cc(Cl)cc(Cl)c2)nc(N)n1	62*	3	96	1	-10
O=C(O)c1ccc(CCCc2ccccc2)cc1	-1	4	93	0	nt
Clc1ccccc1OCCCOc1cccc2cccnc12	88*	-5	98	-1	-12
COc1cc(-c2coc3c(C(=O)NCc4ccc(OC)c(OC)c4)cccc23)ccc1O	66*	9	89	-2	92*
O=C(O)C1=C[C@H](c2ccccc2)C[C@H](OCCCCO)O1	58*	6	98	0	-13
C=CCN=C1NC(c2ccccc2C(F)(F)F)C(C(=O)OC)=C(C)N1Cc1ccc(C(F)(F)F)cc1 (configuration not stated)	nt	1	nt	-1	nt
N#Cc1c(NC(=O)c2ccc(Br)o2)n(-c2ccccc2)c2nc3ccccc3nc12	72*	22	123	0	97*
N#CCCN(CCN1CCCC1)S(=O)(=O)c1ccc(-c2ccc([N+](=O)[O-])cc2)cc1	0	-4	98	-1	nt
Cc1cc(C)c(C)c(S(=O)(=O)Nc2cccc(-n3cnnn3)c2)c1C	60*	10	99	-1	-14
N/C(=N\N=Cc1ccc2c(c1)OCO2)NN=Cc1ccc2c(c1)OCO2	34	11	94	1	nt
O=C(Cn1sc2ccccc2c1=O)NC12CC3CC(CC(C3)C1)C2	104*	nt	101	nt	100*
CC1CCC(NC(=O)c2nn(C)c3c2CSc2ccccc2-3)CC1 (configuration not stated)	2	-2	99	-2	nt
COCC(=O)Nc1sc2c(c1C(=O)OC)CCCC2	-7	4	95	-2	nt
CCOc1ccc(/C=C2/SC(=S)N(C(C(=O)O)c3ccccc3)C2=O)cc1OCC (configuration not stated)	4	11	95	-4	nt
COc1ccc(C(O)(CCN2CCCCC2)C2CCCCC2)cc1 (configuration not stated)	75*	-5	100	1	-12
CCOc1ccc(N(CC(=O)NCCc2ccc(C)cc2)S(=O)(=O)c2c(C)noc2C)cc1	79*	-4	106	0	-3
SMILES	Granule exo inh	rCAG binder	ABCB6 inh 2	PG9 binder	Granule exo CP1
Cc1cccc(-c2noc(CNC(=O)c3ccc4c(c3)OCO4)n2)c1	56*	5	103	0	-6
C[C@H](CO)N1C[C@H](C)[C@@H](CN(C)Cc2ccc(C(=O)O)cc2)Oc2ccc(NS(C)(=O)=O)cc2C1=O	2	6	94	2	nt
Cc1ccc2sc(N(CCCN(C)C)C(=O)c3ccc(S(=O)(=O)N(C)C4CCCCC4)cc3)nc2c1C	62*	4	97	0	36
COc1cccc(-c2nc(NC3CCCC3)c3ccccc3n2)c1O	78*	21	104	0	0
COc1ccc(NC(=O)c2ccccc2OCc2ccc(F)cc2)c(OC)c1	85*	3	99	-1	-11
Cc1ncc([N+](=O)[O-])n1CCN1C(=O)c2ccccc2C1=O	0	0	98	-2	nt
COC(=O)[C@H]1C[C@@]2(n3ccc4ccccc43)c3ccccc3N(S(=O)(=O)c3ccccc3)[C@H]2N1	nt	4	nt	nt	nt
COc1ccc(C2/C(=C(/O)c3ccc(F)cc3)C(=O)C(=O)N2CCCN(C)C)cc1 (configuration not stated)	1	-2	99	-2	nt
O=C(COC(=O)[C@H](Cc1c[nH]c2ccccc12)NC(=O)c1ccc(Cl)cc1)Nc1ccc2c(c1)OCO2	69*	14	96	1	78*
O=C(Oc1ccc(Cl)c2cccnc12)N1CCCCC1	1	-4	101	-1	nt
Cc1ccc(S(=O)(=O)N2CCC(=O)N(C(COCc3ccccc3)Cc3ccccc3)CC2)cc1 (configuration not stated)	90*	-1	90	1	-2
O=C(N/N=C/c1ccco1)c1cccc(N2CCCC2=O)c1	-2	0	92	-2	nt
O=[N+]([O-])c1ccc(/C=N/Nc2ccnc3cc(Cl)ccc23)o1	55	26	166	-5	nt
O=C(CSc1nccn(-c2cccc(F)c2)c1=O)Nc1ccc(Cl)cc1F	76*	8	100	0	-10
CC(=O)c1ccc(NC(=O)CN2C(=O)/C(=C/C(C)=C/c3ccccc3)SC2=S)cc1	-2	23	100	-3	nt
COC(=O)c1cc2c(c3c4cc(C)ccc4n(S(=O)(=O)c4cccc(C)c4)c13)C(=O)N(Cc1ccc(N(C)C)cc1)C2	nt	13	nt	-2	nt
COc1ccc2oc(=N)c(-c3nnc4n3CCCCC4)cc2c1	56*	1	95	-3	-13
Nc1[nH]ncc1-c1ccccc1	-3	4	97	-5	nt
Cc1ccc(C)c(OCC(=O)Nc2nonc2NC(=O)COc2cc(C)ccc2C)c1	-1	13	99	0	nt
CN(C)S(=O)(=O)c1cccc(NC(=O)COc2ccc(C(=O)c3ccccc3)cc2)c1	58*	0	93	0	2
O=C(Nc1ccc(S(=O)(=O)N2CCCC2)cc1)c1ccc(Br)o1	80*	1	87	-1	-2
O=C(CCN1CCc2ccccc2C(c2ccccc2)C1)c1ccc2c(c1)OCCO2 (configuration not stated)	96*	2	97	-1	81*
C/C=C/c1ccccc1OCCCN1CCC(C(O)(c2ccccc2)c2ccccc2)CC1	nt	0	nt	nt	nt
C[C@@H]1CN([C@@H](C)CO)C(=O)c2cc(NS(C)(=O)=O)ccc2O[C@@H]1CN(C)Cc1ccc(C(F)(F)F)cc1	62*	-1	100	0	-15
O=C(c1ccco1)N1CCC(c2nc(-c3ccccc3Cl)no2)CC1	100*	-6	95	1	-5
